# From PubChem
# Only some compounds are listed: those with a hit (about 2.3% of all), similar ones and a draw of the others.
# SENP8 block-1 – SENP8 (human) protease inhibition | 0.64% of 360,000 active | inhibition, % at 20 µM | Q96LD8 | recombinant SENP8, Nedd8 substrate fluorescence; in the data active = inhibition mostly above about 40%, no sharp cut-off; inactive = mostly below about 27%
# LGR2 antag – blocks bursicon-induced cAMP signaling via Drosophila LGR2 | HEK293 LGR2, CRE-luciferase, bursicon-stimulated, 4 h | inhibition, % at 9.99 µM | 0.35% of 380,000 active;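 active = drop in luminescence signal, shown as inhibition above about 50% in the replicate tests, limit read from the data, passing the limit was not always enough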;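 also: agonist challenge used bursicon conditioned medium at about half maximal strength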
# HSP90 refold inh – HSP90 refolding inhibition in rabbit reticulocyte lysate; luciferase refolding luminescence, 3 h; inhibition, % at 5.6 µM; 0.91% of 290,000 active;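 active = inhibition above the screen-wide mean plus 3 SD, computed separately per campaign, cut at about 16% in these data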;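 also: 0% = DMSO wells and 100% = 60 µM geldanamycin wells; inhibitors lower the luminescence because luciferase stays unfolded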
# SENP6 inh – SENP6 protease inhibition. Recombinant SENP6 catalytic domain, aminoluciferin luminescence. 1.8% of 330,000 active. Q9GZR1. AID 2599. inhibition, % at 10 µM;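 active = inhibition above about 50% at the single tested dose, limit read from the data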;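 also: plate controls were DMSO wells with enzyme for no effect and DMSO wells lacking enzyme for full effect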
# SENP7 block – SENP7 protease inhibition. Q9BQF6. recombinant SENP7, Z-RLRGG-aminoluciferin luminescence, 40 min. inhibition, % at 5 µM. 1.5% of 330,000 active. AID 434973;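 active = inhibition above about 50% at the single test dose, limit read from the data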;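 also: plate controls were DMSO with enzyme for no effect and no enzyme buffer wells for full effect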
# Target sequence (Q9BQF6 706-1050 limits assumed): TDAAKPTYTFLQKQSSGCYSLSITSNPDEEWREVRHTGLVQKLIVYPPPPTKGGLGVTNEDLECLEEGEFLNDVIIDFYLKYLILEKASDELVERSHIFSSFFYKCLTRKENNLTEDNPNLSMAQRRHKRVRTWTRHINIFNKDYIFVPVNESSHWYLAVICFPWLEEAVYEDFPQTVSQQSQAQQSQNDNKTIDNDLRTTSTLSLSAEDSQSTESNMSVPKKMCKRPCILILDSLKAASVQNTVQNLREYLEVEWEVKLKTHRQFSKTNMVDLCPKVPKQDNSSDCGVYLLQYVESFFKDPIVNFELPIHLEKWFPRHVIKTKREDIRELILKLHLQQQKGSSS
# SENP8 block-2 – blocks the human protease SENP8 | Q96LD8 | purified SENP8, Z-RLRGG-aminoluciferin cleavage, luminescence | inhibition, % at 10 µM | 1.2% of 330,000 active | AID 2540; in the data active = inhibition above about 50%
# SENP8 conf – confirmation of human SENP8 protease inhibitors | shares compounds with SENP7 block | Recombinant SENP8, Z-RLRGG-aminoluciferin luminescence, 60 min | inhibition, % at 12.5 µM | 40% of 6,200 active;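 active = mean inhibition across replicates above about 50%, limit read from the data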
# SENP6 confirm – confirmation of human SENP6 protease inhibitors | recombinant SENP6, Z-RLRGG-aminoluciferin luminescence | inhibition, % at 12.5 µM | shares compounds with SENP7 block | 58% of 6,200 active
# SENP7 confirm – confirmation of human SENP7 protease inhibitors. shares compounds with SENP7 block. recombinant SENP7, Z-RLRGG-aminoluciferin luminescence, 40 min. inhibition, % at 12.5 µM. 69% of 6,200 active
# Casp3 select – caspase-3 inhibition (SENP selectivity assay); shares compounds with SENP7 block; purified caspase-3, Z-DEVD-aminoluciferin luminescence, 60 min; inhibition, % at 12.5 µM; 60% of 6,200 active; AID 488918;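 active = mean inhibition above about 50%, limit read from the data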;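 also: plate controls were enzyme with DMSO for no effect and wells without caspase-3 for full effect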
# Luc interf – luminescence interference (SENP counter-screen) | shares compounds with SENP7 block | Pre-incubated SENP8/Z-RLRGG-aminoluciferin, luciferase luminescence interference | inhibition, % at 12.5 µM | 39% of 6,200 active;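 active = mean inhibition above about 50% when retested at one dose, limit read from the data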;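 also: plate controls were DMSO wells with completed reaction for no effect and substrate without enzyme for full effect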
# An asterisk follows results filed as active; i = inactive; ? = inconclusive; . = no result shown.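 The calls were made as follows, unless noted: active = mean inhibition above about 50% in the one-dose retest (limit read from the data); inactive = the rest.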
SMILES,SENP8 block-1,LGR2 antag,HSP90 refold inh,SENP6 inh,SENP7 block,SENP8 block-2,SENP8 conf,SENP6 confirm,SENP7 confirm,Casp3 select,Luc interf
Cc1ccc(C(O)C(=O)c2ccco2)cc1 (stereo not drawn),11,-2,.,3,75*,-8,-25,-18,-12,-12,-8
CO[C@@H]1CN(C)C(=O)c2cc(NC(=O)C3CC3)ccc2OC[C@@H](C)N(CC2CCOCC2)C[C@@H]1C,.,11,.,.,.,.,.,.,.,.,.
COc1ccc(S(=O)(=O)N(C)C[C@H]2Oc3ccc(NC(=O)C4CC4)cc3CC(=O)N([C@@H](C)CO)C[C@H]2C)cc1,.,1,.,.,.,.,.,.,.,.,.
CC(C)COc1ccc(-c2nnc(-c3ccco3)o2)cc1,-244,.,8,94*,94*,59*,6,74*,62*,64*,48
Fc1ccc(-c2nc3ccccc3[nH]2)cc1,10,-60,-2,83*,83*,64*,-7,64*,89*,84*,72*
COc1ccc2c3c([nH]c2c1)[C@H](CO)N(C)CC31CN(C(=O)c2cccnc2)C1,.,2,.,.,.,.,.,.,.,.,.
CCOc1cccc(C(=O)Nc2nnc(-c3ccco3)s2)c1,-486,.,5,68*,73*,60*,20,17,23,28,6
Cc1noc(C)c1NC(=O)N(C)C[C@H]1Oc2ccc(NC(=O)Nc3ccc4c(c3)OCO4)cc2CC(=O)N([C@H](C)CO)C[C@@H]1C,.,1,.,.,.,.,.,.,.,.,.
COc1ccc(NC(=O)N(C)C[C@@H]2Oc3ccc(NC(=O)Nc4c(C)noc4C)cc3C(=O)N([C@H](C)CO)C[C@@H]2C)cc1,.,-9,.,.,.,.,.,.,.,.,.
COc1ccc(NC(=O)Nc2ccc3c(c2)CC(=O)N([C@H](C)CO)C[C@@H](C)[C@H](CN(C)C(=O)NC(C)C)O3)cc1,.,8,.,.,.,.,.,.,.,.,.
COc1ccccc1CNS(=O)(=O)c1cc(CN2C(=O)c3cccnc3C2=O)ccc1OC,7,5,-1,5,-1,-8,.,.,.,.,.
COc1ccc2c3c([nH]c2c1)[C@@H](CO)N(Cc1ccccc1F)CC31CCN(C(=O)C2CCOCC2)CC1,.,0,.,.,.,.,.,.,.,.,.
CSc1ccc(C2NN=C(c3ccccc3)S2)cc1 (stereo not drawn),-426,84*,.,92*,99*,93*,52*,53*,38,60*,28
COc1ccc(-c2ccc3oc(-c4ccsc4)cc(=O)c3c2)cn1,i,-24,.,0,70*,22,17,16,18,15,1
O=C(Nc1nccs1)c1ccc2ccccc2c1,-1,-36,4,73*,72*,69*,81*,80*,93*,71*,80*
O=C(Nc1nc2ccc(F)cc2s1)C1=NN(c2ccccc2)C(=O)CC1,-42,.,-5,55*,11,26,-13,1,20,1,-5
O=C(CC1Nc2cccc3cccc(c23)NC1=O)Nc1ccc(F)cc1 (stereo not drawn),-68,-14,2,87*,43,60*,-13,-6,-10,2,-1
O=C(C[C@@H]1C=C[C@@H](NS(=O)(=O)c2ccc(F)cc2)[C@H](CO)O1)N1CCC(Cc2ccccc2)CC1,.,11,.,.,.,.,.,.,.,.,.
COc1ccc(/C=C2\CCc3ccccc3C2=O)cc1O,4,?,4,99*,95*,95*,96*,99*,101*,92*,95*
O=C(C[C@@H]1CC[C@H]2[C@@H](COC[C@H](O)CN2CC2CCCC2)O1)NCC1CC1,.,8,.,.,.,.,.,.,.,.,.
Cc1ccc(N=Nc2c(C)[nH]n(-c3ccccc3)c2=O)cc1Br,24,10,1,3,1,14,.,.,.,.,.
Cc1c(C(=O)O)[nH]c2c1C(=O)CC(c1ccc(Cl)cc1)C2 (stereo not drawn),8,2,1,-7,90*,5,7,5,-2,-2,-5
